Values joined by “and” are separate entries in the source; they are usually repeats but may differ in a detail not shown here. Identical values can stand only once. Screen size: about 65,000 compounds; about 40 (0.06%) were called active. Calls follow the shape of the dose curve; as a rule, active = well fitted activation curve with a large enough effect; inconclusive = small, poorly fitted or top-dose-only effect; inactive = flat fitted curve, though single readings scatter. Only a selection was taken, and actives are over-represented in it overall.
Experiment: qHTS Assay for Modulators of Hemoglobin Beta Chain Splicing; also: 0% is about no effect
Conditions: HBB splicing reporter cell assay, EGFP reporter with mutant IVS2-654 intron; Potency: activation; series mostly up to 46.1 µM; activation: at the top concentration
Excerpt: NIH Chemical Genomics Center [NCGC]
NIH Molecular Libraries Screening Centers Network [MLSCN]
PI Name: Dr. Ryszard Kole
Modulation of Alternative Splicing as Therapy
Abnormal splicing is associated with a number of diseases, including cancer and genetic diseases such as cystic fibrosis, muscular dystrophy and beta-thalassemia. Alteration of disease associated splicing patterns provides a promising target for treatment. […] Mutations in the second intron of the beta-globin gene at positions are clinically relevant and cause mis-splicing which results in an out of frame gene product.
EGFP-654 and 705 HeLa Cells as screen system.
HeLa cell lines were stably transfected with a construct in which the EGFP (enhanced green fluorescent protein) cDNA was interrupted by the second intron of the beta-globin gene (IVS2-654). The ISV2 intron contains mutations which cause mis-splicing of EGFP and premature termination of EGFP which results in a nonfluorescent protein product. […] Expression of the transgene was driven by the CMV promoter. We concluded that a low molecular weight compound, which restored correct splicing of intron 2 would also generate functional EGFP protein, resulting in a fluorescent signal. Thus, the HeLa cells that express the EGFP-654 construct can be used for high throughput screening of a chemical library.
NCGC Assay Protocol Summary:
High Throughput Screening. Freshly thawed HeLa EGFP-654 cells were seeded in 5 ul of optimem media (Invitrogen) containing 2 % fetal calf serum (Hyclone) and 1x penicillin/streptomycin (Invitrogen) at a concentration of 500 cells per well in 1536-well plates. Cells were incubated overnight at 37C in 5% CO2. The next day, cells were treated with DMSO, 500 nM antisense ISV2 654 PNA control oligo, or library compound and allowed to grow at 37C in 5% CO2 for 2 days. The PNA oligo blocked the mutation site in the intron and allowed proper (wild type) splicing to occur, resulting in full length EGFP expression and also allowed for optimization of the assay parameters. Plates were read in the Acumen Explorer (TTP Labtech) using 488 nm laser excitation and 500-520 nm emission PMT filter in a 1 x […] capture mode. Fluorescnet Fluorescent objects ranging in size from […] were measured and the total peak GFP intensity for each well was used for data analysis.
Keywords: Thalassemia, beta-thalassemia, beta-globin, EGFP, ISV2 654, ISV2 705, SSO, PNA, antisense, splicing, MLSMR, MLSCN, NIH Roadmap, qHTS, NCGC

activation, inactive:
Nc1nc2c(ncn2[C@H]2CC[C@@H](CO)O2)c(=O)n1C(=O)c1ccccc1 4.28% [at 9.22 µM, normalised to 500 nM splice-correcting PNA]
O=c1c(-c2ccc(F)c(F)c2)nc2cncnc2n1-c1ccccc1 2.55%
O=C(O)[C@H](CCc1ccccn1)c1ccccc1 1.34% [at 9.22 µM, normalised to 500 nM splice-correcting PNA]
CO[C@H]1COC(=O)[C@@H](C)NC(=O)C/C=C\[C@@H](C)[C@H](OC)COC(=O)C/C=C\[C@@H]1C 0.0576% [at 9.22 µM, normalised to 500 nM splice-correcting PNA]
CC(=O)OCC(COC(C)=O)OC(C)=O 1.19%
N#Cc1ccccc1-c1ccc2ncnc(NCc3cccnc3)c2c1 -2.1%
CO[C@@H]1COC(=O)[C@H](Cc2ccccc2)NC(=O)C/C=C\[C@@H](C)[C@H](OC)COC(=O)[C@@H](C)NC(=O)C/C=C\[C@H]1C 1.42% [at 9.22 µM, normalised to 500 nM splice-correcting PNA] and 0.127% [at 9.22 µM, normalised to 500 nM splice-correcting PNA]
CC(C)NC(=O)N1CCCC2(CCN(C(=O)c3cccn3C)CC2)C1 2.69%
Cc1cc(C)cc(N)c1
Oc1c(Br)cc(CN(Cc2cc(Br)c(O)c(Br)c2)C2CCCCC2)cc1Br 1.47% [at 9.22 µM, normalised to 500 nM splice-correcting PNA]
COCCNc1ncnc2ccc(-c3cccnc3)cc12 -0.174%
O=C(O)CCCCC(=O)O -0.164%
Cc1[nH]c(N)nc(=S)c1CCCNc1ccccc1 0.0064% [at 9.22 µM, normalised to 500 nM splice-correcting PNA]
COC(=O)[C@@]1(Cc2ccc(F)cc2)[C@H]2c3cc(C(=O)N(C)C)n(CCc4c[nH]c5ccc(OC)cc45)c3C[C@H]2CN1C(=O)c1ccccc1 0.012%
CC(C)C[C@@H](CC(=O)N[C@@H](CCC(=O)O)CC(=O)O)NC(=O)[C@@H]1CCCC[C@H]1NC(=O)C[C@@H](NC(=O)C[C@H](CO)NC(=O)[C@@H]1CCCC[C@H]1N)C(C)C 3.3%
O=C(O)[C@@H](S)[C@H](S)C(=O)O -1.17% [at 9.22 µM, normalised to 500 nM splice-correcting PNA]
O=C1OCCC=C1[C@@H](O)CCc1ccccc1 3.64% [at 9.22 µM, normalised to 500 nM splice-correcting PNA]
Clc1ccc(C(c2ccc(Cl)cc2)n2cc[n+](C[C@@H](OCc3ccc(Cl)cc3Cl)c3ccc(Cl)cc3Cl)c2)cc1 -0.247%
O=C1[C@H]2[C@H]3[C@H](O)[C@H](O)C/C(=N/OCc4ccccc4)[C@H]3CC[C@@H]2C(=O)N1Cc1ccccc1 0.171% [at 9.22 µM, normalised to 500 nM splice-correcting PNA]
COc1ccccc1CNc1nc(-c2c(C)noc2C)nc2ccccc12 -0.267%
NC1(C(=O)OCc2ccccc2)CCCC1 1.82% [at 9.22 µM, normalised to 500 nM splice-correcting PNA]
S=c1[nH]nc(SCc2ccccc2Cl)c2[nH]cnc12 3.49% [at 9.22 µM, normalised to 500 nM splice-correcting PNA]
COCCn1c(=O)c(-c2cc(F)cc(F)c2)nc2cnc(N3CCNCC3)nc21 -0.701%
COC(=O)[C@@H]1CC[C@H](C)[C@@H](c2ccc(C)cc2)N1C(=O)c1ccc(/C=N\OC[C@@H](O)COCc2ccco2)cc1 -0.0134% [at 9.22 µM, normalised to 500 nM splice-correcting PNA]
CNC(=O)C1(C)C=CC2(CCCCC2)N1C(C)=O (stereo not drawn) -1.62%
CN1CCc2[nH]nc(-c3n[nH]c4c3CN(C)CC4)c2C1 1.49% [at 9.22 µM, normalised to 500 nM splice-correcting PNA]
C[C@]1(C(=O)NCCc2c[nH]c3ccccc23)C=C[C@@H](Cc2ccccc2)N1C(=O)c1ccccc1 -1.89%
COCCn1c(=O)c(-c2ccccc2)nc2cnc(N3CCOCC3)nc21 0.139%
O=C(O)c1nccnc1C(=O)Nc1ccc(Br)cn1 -1.21%
COC(=O)N1CCC2(CCCN(Cc3ccccc3OC)C2)CC1 -1.36%
COc1ccc(NC(=O)N2CC3(CCN(C(C)=O)CC3)C2)cc1 1.24%
CCCCCCc1ccc(O)cc1O -0.018%
O=C(c1csnn1)N1CCC2(CC1)CN(c1ncccn1)C2 2.6%
COC(=O)[C@@]1(Cc2ccc(OC)cc2)[C@H]2c3cc(C(=O)N4CCCC4)n(Cc4ccc(C(F)(F)F)nc4)c3C[C@H]2CN1C(=O)c1ccccc1
CC(C)[C@@H](CC(=O)N[C@@H]1CCNC[C@H]1C(=O)N[C@H](CC(=O)N[C@@H](CCC(=O)O)CC(=O)O)Cc1ccccc1)NC(=O)C[C@H](CO)NC(=O)[C@@H]1CNCC[C@H]1N 2.36%
O=C(c1ccncc1)N1CCC2(CCN(Cc3cc(C(F)(F)F)cc(C(F)(F)F)c3)CC2)CC1 1.42%
Cc1noc(C)c1-c1nc(Nc2ccccc2)c2ccccc2n1 -0.209%
C[C@]1(O)CC[C@H]2[C@H]3CC=C4N5CCN=C5CC[C@@]4(C)[C@H]3CC[C@@]21C -0.0515% [at 9.22 µM, normalised to 500 nM splice-correcting PNA]
COC(=O)[C@@]1(Cc2ccc(F)cc2)[C@H]2c3cc(C(=O)N4CCCC4)n(Cc4ccc(OC(F)(F)F)cc4)c3C[C@H]2CN1C(=O)c1ccccc1 0.537%
N#Cc1cccc(-c2ccc3ncnc(NCc4cccs4)c3c2)c1 -0.857%
O=S(=O)(O)c1ccc(O)c2ncccc12.O=S(=O)(O)c1ccc(O)c2ncccc12.[Zn] 0.245% [at 9.22 µM, normalised to 500 nM splice-correcting PNA]
COc1cccc(Cn2c(=O)cnc3cncnc32)c1 4.4%
COc1ccc(/C=C/NC(=O)c2ccc(OC)cc2)cc1 0.0031% [at 9.22 µM, normalised to 500 nM splice-correcting PNA]
CCCC[C@@H]1C[C@H]1C(NC(=O)c1ccco1)c1ccc(C(=O)OC)cc1 (stereo partly drawn) 1.15%
CCNc1ncc2ncc(=O)n(CCc3ccccc3)c2n1 0.539%
C[C@]12C=CC(=O)C=C1CC[C@@H]1[C@@H]2C(=O)C[C@@]2(C)[C@H]1CC[C@]2(O)C(=O)CO 1.63%
COc1ccc(-c2nc3cnc(OC)nc3n(Cc3ccc(F)cc3)c2=O)cc1
CN(C)C(=O)c1ccc(-c2cncnc2NC2CCNCC2)cc1 -0.451%
CC(=O)CC(C)C -0.025%
CCN1C(=O)c2cccc3c(N)ccc1c23 -0.679%
O=C(O)/C(=C/c1c(C(=O)O)[nH]c2cc(Cl)cc(Cl)c12)c1ccccc1 -0.728%
C[N+]1(CCN=C=NC2CCCCC2)CCOCC1 6.02% [at 9.22 µM, normalised to 500 nM splice-correcting PNA]
CC(C)(C)NCC[C@@H](O)c1cc(C(F)(F)F)nc2c(C(F)(F)F)cccc12 0.766% [at 9.22 µM, normalised to 500 nM splice-correcting PNA]
CCCCNc1nc(C)nc2c1nc(-c1ccccc1)n2CCCCN(CC)CC -0.934%
O=C(Cl)c1ccccc1[N+](=O)[O-] -0.267%
CC(=O)OCC1OC(C#Cc2ccccc2Cl)C=CC1OC(C)=O (stereo not drawn) 2.13% [at 9.22 µM, normalised to 500 nM splice-correcting PNA]
Cc1noc(C)c1-c1nccc(N2CCOCC2)n1 -1.02%
COc1ccc2[nH]cc(CCNc3nc(-c4cccc(NS(C)(=O)=O)c4)nc4ccccc34)c2c1 -1.42%
COC(=O)[C@@]1(Cc2ccccc2)[C@H]2c3cc(C(=O)N4CCCC4)n(Cc4ccc(C)o4)c3C[C@H]2CN1C(=O)c1ccccc1 0.0086%
CO[C@H]1COC(=O)C/C=C\[C@H](C)COC(=O)[C@@H](OCc2ccccc2)/C=C\[C@@H]1C 1.62% [at 9.22 µM, normalised to 500 nM splice-correcting PNA]
COC(=O)[C@@]1(Cc2ccccc2)[C@H]2c3cc(C(=O)N(C)C)n(CCSCCO)c3C[C@H]2CN1C(=O)c1ccccc1 -0.366%
O=C(c1ccncc1)N1CCC2(CCCN(C(c3ccccc3)c3ccccc3)C2)CC1 0.276%
CCCn1c(C)nc2c(NCCCCN(CC)CC)nc(C)nc21 -0.385%
Cc1ccccc1-c1nc(N(C)Cc2ccco2)c2ccccc2n1 -0.212%
COC(=O)N1CCC2(CCCN(c3ccncc3)C2)CC1 -1.2%
COc1ccc2[nH]cc(CCNc3ncnc4ccc(-c5ccc(C(=O)N(C)C)cc5)cc34)c2c1 -3.75%
C=CC(=C)CCC=C(C)C 0.0276%
N#CCCn1c(=O)c(-c2cc(F)cc(F)c2)nc2cnc(Oc3ccccc3)nc21 -1.62%
CC(C)CC1(C(=O)NCc2ccccn2)C=CCN1C(=O)c1ccccc1 (stereo not drawn) -0.315%
CN1CCN(c2ncncc2-c2ccc(C(=O)N(C)C)cc2)CC1 -0.722%
COC(=O)c1ccc(C(NC(=O)OCc2ccccc2)/C(C)=C/[C@@H](C)C(=O)NCc2cc(C)on2)cc1 (stereo partly drawn) 0.55%
BrC1C(Br)C(Br)C(Br)C(Br)C1Br (stereo not drawn) -0.892%
COCCNc1ccnc(-c2cccc(NS(C)(=O)=O)c2)n1 -0.582%

From PubChem BioAssay AID925 (National Center for Advancing Translational Sciences (NCATS), 2007)
